Results taken from ChEMBL document CHEMBL3988442, “University of Dundee, Small-Polar-MMV Screening Library” (2021).
In all, about 48,000 compounds went through this assay and about 13,000 (27%) showed an effect of 50% or more. The list shows a part of the results.

test system: Wolbachia pipientis; assay: Anti-Wolbachia Cell-Based Screen; type: functional; design: scale not given: in the data most compounds retested in dose-response had high values; conditions: 5 µM

SMILES | Percent Effect
CN(C)C(=O)c1cccnc1N1CCOC(c2ccc(Cl)cc2)C1 (stereo not given) | 7.498%
CC(C)(C)CC(=O)Nc1ccccc1SCC(N)=O | 103.7%
Cc1nc2ccccc2nc1CN1CCOC(Cn2cccn2)C1 (stereo not given) | 77.13%
CN(C)CC1(O)CCN(C(=O)c2cnc(CN3CCCC3)s2)C1 (stereo not given) | -12.27%
O=C(O)C1c2nc[nH]c2CCN1Cc1ccc(-c2ccccc2)s1 (stereo not given) | -13.4%
CC(O)C1CCN(Cc2nccn2CC(F)(F)F)CC1 (stereo not given) | -9.918%
O=C(O)C(F)(F)F.O=C(O)C(F)(F)F.O=C1CC[C@H]2[C@H](CCN2c2ncc(F)cn2)N1c1cccnc1 | -9.717%
O=C(NCc1cc[nH]n1)N1CCN(c2ccccc2Cl)CC1 | 14.41%
CCN1CCN2CCCN(S(=O)(=O)c3ccc(S(C)(=O)=O)cc3)C2C1=O (stereo not given) | 10.86%
CCOc1ncccc1CNC(=O)N1CCCC1c1cccs1 (stereo not given) | -31.15%
Cn1c(CO[C@H]2CN(S(C)(=O)=O)C[C@H]2F)nc2ccccc21 | 0.03029%
CN(C)C(=O)N1Cc2ccccc2C2(CCNCC2)C1.Cl | -11%
CC1(C)CN(C(=O)CC2CCC2)C[C@]1(C)O | 6.618%
O=C(O)C(F)(F)F.O=C([C@H]1C[C@H]2OCC[C@H]2N(Cc2ccoc2)C1)N1CCCO1 | 7.487%
O=C(NS(=O)(=O)c1ccccc1Cl)c1cccc2c1OCCO2 | -4.478%
CCc1ccc(C2NCCc3cc4c(cc32)OCCO4)cc1 (stereo not given) | 132.5%
COCCc1noc(-c2ccc(=O)[nH]c2)n1 | -16.05%
CC(C)C(NC(=O)c1ccc(N2CCOCC2)nc1)c1cccs1 (stereo not given) | 15.66%
CCCc1noc(CCC(=O)N2CCCC(c3ccn[nH]3)C2)n1 (stereo not given) | -9.271%
Cn1ccnc1CN1CCC2(CC1)CC(N1CCCC1)c1ccccc12 (stereo not given) | 116.8%
Cc1ccc(C(=O)N2CCc3ncc(Cn4cccn4)n3CC2)o1 | 95.36%
Cc1cc(-c2ccc(C(C)N3CCCCC3)cc2)cnc1N (stereo not given) | 11.64%
Cc1nn(C)c(C)c1C1CCCN1CC(=O)NCc1ccccn1 (stereo not given) | 103.7%
Cc1nccn1-c1ccc(=O)n(CCNC(=O)c2c(F)cccc2Cl)n1 | 122.2%
Cn1cc(CNc2ccc(CCO)cc2)c(-c2ccncc2)n1 | 4.489%
Cc1nc(O)cc(CCNC(=O)C2CC(=O)N(CC(C)C)C2)n1 (stereo not given) | -0.9354%
CC(=O)N1CCCC(C(=O)NCCc2ccc(F)c(Br)c2)C1 (stereo not given) | 78.71%

SMILES | Percent Effect
O=C(O)C(F)(F)F.c1ccc(CN2CCc3ncnc(C4CC4)c3CC2)cc1 | 85.35%
COc1ccc(CC(=O)N2CC[C@@H]3[C@H](CC2)N(C)CCS3(=O)=O)cc1.O=C(O)C(F)(F)F | 16.94%
CCC1CCN(CCn2cnc3c(C)csc3c2=O)CC1 | -5.154%
COCC(O)CN(C)C(=O)c1cccc(-c2csc(C)n2)c1 (stereo not given) | -1.754%
O=C(NCc1nc(-c2ncccn2)no1)c1ccc(C2CCCO2)s1 (stereo not given) | 1.896%
Cc1nccn1CCC1CCCCN1Cc1ccncc1 (stereo not given) | 6.487%
Cc1ccc(OCC(O)Cn2ncc3cnn(C)c(=O)c32)cc1 (stereo not given) | -11.22%
O=C(NCc1csc(Cc2ccccc2)n1)C1NCCc2[nH]cnc21 (stereo not given) | -10.41%
c1ccc2c(c1)COC1(CCCCC1)N2 | 87.69%
CCN(CC(F)(F)F)C(=O)C1CCCN(Cc2ccccn2)C1 (stereo not given) | 10.59%
C=C/C=c1\c(=C/C)oc2c(NCc3ccccc3)ncnc12 | 107.1%
O=C(O)C(F)(F)F.O=S(=O)(C1CC1)N1C[C@@H]2CN(Cc3cccs3)CCO[C@@H]2C1 | 9.308%
COC(=O)CC(NC(=O)CCn1cccn1)c1ccc(C)cc1 (stereo not given) | -17.18%
O=C(O)c1ccc(OC2CCOCC2)cc1 | 3.994%
Cc1csc(C2CCCCN2C(=O)CCCn2cncn2)n1 (stereo not given) | -9.865%
CC(C)N1C[C@H](NC(=O)c2coc(COc3cccc(F)c3)n2)[C@@H](O)C1 | 0.03825%
CS(=O)(=O)N1C[C@@H]2CC[C@H](C1)N(Cc1cscn1)C2=O | -6.714%
Cc1nnc2n1CC(CNc1cnc3ccccc3n1)CC2 (stereo not given) | 0.6716%
O[C@@H]1CN(Cc2cc(Cl)cc3cccnc23)C[C@@H]1O | 10.63%
CN(C)CCCNC(=O)c1cc(Br)c2c(c1)OCCO2 | -6.944%
O=C1NCCN1C1CCCN(Cc2coc(-c3cccs3)n2)C1 (stereo not given) | 113.2%
Cn1c(CCCNC(=O)Nc2cn[nH]c2)nc2ccccc21 | -21.13%
O=C(O)C(F)(F)F.O=C(c1cccs1)N1CCC[C@]2(C[C@@H](OCc3ccncc3)CO2)C1 | -0.9808%
CN(CCC(F)(F)F)Cc1nc2ccccc2c(=O)[nH]1 | -3.599%
NC(=O)C1CCN(Cc2cc3c(cc2Br)OCCO3)C1 (stereo not given) | 0.4913%
Cc1cnc(C(=O)N2CCN(C(=O)CC(C)C)[C@@H]3CS(=O)(=O)C[C@@H]32)cn1 | -11.52%
Cc1cccc(-c2nccnc2C2CCCN(C)C2)c1C (stereo not given) | 89.85%

SMILES | Percent Effect
Cn1cc(S(=O)(=O)Nc2c(F)cccc2N2CCCC2)cn1 | -10.22%
CC(C)c1nc(C2CCCN(C(=O)c3ccc4c(c3)OCO4)C2)no1 (stereo not given) | 127.5%
Cc1nc(-c2cccs2)ccc1C(=O)N1CCN(CC(C)O)CC1 (stereo not given) | 6.494%
O=C(Nc1ccc(-n2cncn2)c(F)c1)C1CCN(C(=O)C2CC2)CC1 | -16.72%
Cc1nc(CN2CCCC(NCc3csc(C(C)(C)C)n3)C2)no1 (stereo not given) | 82.03%
c1ccc(-c2nnc([C@H]3CCN(C4CCC4)C3)o2)cc1 | -5.137%
Cc1nc(N2C[C@@H](CN3CCCN(C)CC3)[C@@H](CO)C2)c2ccsc2n1 | 13.06%
Cc1noc(C)c1CN(C)CCc1nc(-c2cccc(Cl)c2)no1 | 0.3419%
Cc1nc(C(C)C)sc1C(=O)N1CCN(C2CCSCC2)CC1 | 90.05%
O=c1cc(N2CCCC2)cnn1CC(F)F | 95.3%
O=C(CCc1nc(-c2cccnc2)no1)N(CC1CCOC1)C1CC1 (stereo not given) | -0.4889%
OCC1(Cc2ccc(Cl)cc2)CCN(Cc2ccccc2O)CC1 | -3.576%
O=C(Cc1ccccn1)N1CCN(C(=O)CC2CCCC2)CC1 | 111.6%
CC(C)CCN(C)C(=O)c1cc(CN2CCC(O)CC2)on1 | -4.489%
Cc1nc(C)n(C2CCCN(C(=O)c3cn4cccnc4n3)C2)n1 (stereo not given) | 114.3%
CSCC(C)(O)CNC(=O)Nc1cc(C)cc(C)c1 (stereo not given) | -12.06%
Cc1cnn(C2CCCN(C(=O)CCc3ccncc3)C2)c1 (stereo not given) | 119.7%
COc1ccc(C(=O)N2CC[C@](C)(O)[C@H](C)C2)cc1N1CCOCC1 | 0.3479%
CC(C)CN1CC(C(=O)N(C)CCc2cn[nH]c2)CC1=O (stereo not given) | -9.129%
CC(=O)N1CC[C@]2(O)CCN(Cc3nc(C)c[nH]3)C[C@@H]2C1 | -2.174%
C[C@@H]1CN(C(=O)c2ccc[nH]2)C[C@]12CCN(CCN1CCCC1)C2=O.O=C(O)C(F)(F)F | 108.3%
Cc1ccc(CN2CC[C@@H]3[C@@H](CO[C@H]3CN3CCN(C)CC3)C2)cc1.O=C(O)C(F)(F)F.O=C(O)C(F)(F)F.O=C(O)C(F)(F)F | 118.8%
CCN(CC1CCOC1)C(=O)c1ccccc1S(=O)(=O)CC (stereo not given) | 111.1%
O=C(Nc1ccc(-c2ccn[nH]2)cc1)C1CCCN(Cc2ccoc2)C1 (stereo not given) | 1.932%
CCCNC(=O)CC1OCCc2ccsc21 (stereo not given) | -18.02%
COc1ccc(CN2CCc3ncnc(C4CCOC4)c3CC2)cc1.O=C(O)C(F)(F)F (stereo not given) | -16.69%
CN(Cc1cc(Cl)cc2cccnc12)CC1CCN(CCO)CC1 | -4.482%

SMILES | Percent Effect
NC(=O)COc1cccc(C(=O)Nc2cnc3n2CCCC3)c1 | 11.29%
COc1cccc(COCC(=O)N2CCCC(n3ccnc3)C2)c1 (stereo not given) | -0.4033%
O=C(NCCn1nc2ccccn2c1=O)c1cc(C2CC2)[nH]n1 | 7.505%
CCc1c(C(=O)O)nnn1-c1cccc(C)c1C | 95.29%
CNS(=O)(=O)CC1CCCN1C(=O)c1ccc(C)c(C)c1 (stereo not given) | 1.148%
CCOc1ccc(C(=O)CCC(=O)NCc2csc(N)n2)cc1C | 5.175%
CN(C)CCNC(=O)c1ccc(S(=O)(=O)N[C@@H]2CCNC2)cc1 | -7.63%
CN(Cc1ccccn1)C(=O)c1cc(CN2CCC(O)CC2)on1 | -20.11%
COc1ccccc1C1CCN(c2ccc3cc[nH]c3n2)CC1 | 26.71%
CN(C)C(=O)c1cccc(NC(=O)c2cnn(C)c2)c1 | -1.797%
COc1ccc(C2CCCN2C(=O)NCCNc2ncccn2)cc1 (stereo not given) | -12.53%
O=C(O)C(F)(F)F.O=C(c1cc[nH]n1)N1CC[C@@H]2CN(Cc3ccncc3)S(=O)(=O)[C@@H]2CC1 | -5.267%
Cc1noc(C)c1CCCNC(=O)C1CCN(C(=O)C2CCC2)CC1 | 9.148%
O=C1CN(C(=O)C2CCCCC2)CC(O)CN1Cc1ccco1 (stereo not given) | 88.46%
Cc1nc2cc(C(=O)N3C[C@@H](NS(C)(=O)=O)[C@H](C(C)C)C3)ccc2[nH]1 | -4.009%
O=C(N[C@@H]1CN(Cc2ccsc2)[C@@H]2CCCO[C@@H]21)C1CC1 | -8.929%
CCC1CN(CCCO)c2ccccc2O1 (stereo not given) | 49.62%
N#Cc1ccccc1N1CCN(CCC(=O)N2CCOCC2)CC1 | 8.66%
COc1ccc(C(=O)N2CCN(C(=O)c3csc(C(C)C)n3)CC2)cc1 | -4.051%
Cc1nccn1CC1CCCN1CCCc1nc(-c2cccs2)no1 (stereo not given) | 8.035%
COCc1cn(C2CCN(C(=O)c3ccc(F)c(C)c3)CC2)nn1 | 14.23%
Cc1cccc(S(=O)(=O)NC(=O)c2ccc3c(c2)nnn3C)c1 | -16.64%
Cc1nc(CN2C[C@@H]3CN(C(=O)CC(F)(F)F)C[C@@H]3C2=O)cs1 | -5.241%
c1nc(CCNc2nc(C3CC3)nc3c2CCNCC3)c[nH]1 | 9.275%
